# Where “and” joins values, the source holds several entries; their conditions need not be identical. Equal entries are not always repeated. Inconclusive results are not listed. Calls of active or inactive are those of the source. Rule as the data show it, unless noted: active = inhibition above about 80%; inactive = the rest.
# Experiments:
# [1] = viability loss in pontine glioma line – cell-based, SU-DIPG-XIII, MIPE4.0, CellTiter-Glo, qHTS, dose response (AID 1347061; cut-off not given, nearly all actives have AC50 up to about 37 µM;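 also: cells exposed to compound for 48 hours before readout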); settings: CellTiter-Glo ATP luminescence
# [2] = viability loss in pontine glioma line – cell-based, SU-DIPG-IV, MIPE4.0, CellTiter-Glo, qHTS, dose response (AID 1347063; cut-off not given, nearly all actives have AC50 up to about 30 µM;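 also: compound exposure lasted 48 hours before the viability readout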); settings: CellTiter-Glo ATP luminescence
# [3] = viability loss in pontine glioma line – cell-based, SU-DIPG-XXV, MIPE5.0, CellTiter-Glo, qHTS, dose response (AID 1347065; cut-off not given, nearly all actives have AC50 up to about 26 µM;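 also: cells exposed to compound for 48 hours before ATP readout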); settings: CellTiter-Glo ATP luminescence
# [4] = JHH-DIPG-1 glioma cell viability, MIPE5.0 library, CellTiter-Glo luminescence, qHTS (AID 1347067; cut-off not given, nearly all actives have AC50 up to about 26 µM;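 also: cells exposed to compound for 48 hours before readout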); settings: JHH-DIPG-1 glioma viability, CellTiter-Glo ATP luminescence
# [5] = viability loss with induced miR-34 in A549 – imaging, A549 dox-inducible miR-34, nuclei and caspase counts, primary screen (AID 1347080;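 active = compounds whose cell count with miR-34 switched on is under 0.7 times the count with it off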); settings: A549 miR-34 inducible, Hoechst nuclei count, 48 h
# [6] = compounds altering HSF1 focus formation in cells – imaging, Selleck Cancer Library (AID 1347162; in the data active = plate-normalised HSF1 focus index below about 0.46); settings: human cells, HSF1 nuclear foci imaging, at 10 µM; SSMD: measured here: HSF1 foci SSMD mean; cell count: measured here: cell number; plate-normalised HSF1 focus index: stronger effect = lower value
# [7] = growth inhibition, single agent or in combination, cell-based, chromothripsis tumors, cisplatin or BGB combos (AID 1671449); settings: LFS_MB_P medulloblastoma cells;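 also: cells exposed for 96 hours; 0% = vehicle DMSO and 100% = killing by high DMSO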
# [8] = growth inhibition, single agent and combos, cell-based, chromothripsis tumors, cisplatin or BGB combos (AID 1671450); settings: HDN33 neuroblastoma cells, stronger effect = higher value;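 also: cells exposed to compound for four days; 0% = vehicle DMSO and 100% = cell killing by high DMSO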
# [9] = growth inhibition, single agents and combos, ICB984, cell-based, cisplatin or BGB combos, synergistic combos for chromothripsis tumors (AID 1671451; call rule not given here;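 also: cells exposed for 96 hours before readout; 0% = vehicle DMSO and 100% = killing by high DMSO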); settings: ICB984 medulloblastoma cells, drug combinations, stronger effect = higher value
# [10] = growth inhibition, single agents and combos, LFS_MB_1R, cell-based, cisplatin or BGB combos, synergistic combos for chromothripsis tumors (AID 1671452); settings: LFS_MB_1R medulloblastoma cells, stronger effect = higher value;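 also: cells exposed for 96 hours before readout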
# [11] = growth inhibition, single agents and combos, HTB85, cell-based, BGB or cisplatin IC20 combos, synergistic combos for chromothripsis tumors (AID 1671453); settings: HTB85 osteosarcoma cells, drug combinations, stronger effect = higher value;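 also: cells exposed for 96 hours before readout; 0% = vehicle DMSO and 100% = high DMSO killing control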
# [12] = growth inhibition, MDA-MB-436, cell-based, BGB or cisplatin combos, synergistic combos for chromothripsis tumors (AID 1671458; call rule not given here;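 also: cells exposed for 96 hours; 0% = vehicle DMSO and 100% = killing by high DMSO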); settings: MDA-MB-436 breast carcinoma growth inhibition, drug combinations, stronger effect = higher value
# [13] = BT084 cell growth, single and combined drugs, ICGC_MB145, cisplatin and BGB IC40 combos (AID 1671461); settings: BT084 medulloblastoma cells, drug combinations, stronger effect = higher value;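 also: cells exposed to drugs for 96 hours; 0% = vehicle DMSO and 100% = high DMSO full killing control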
# [14] = RCMB18 cell growth, single agent and combined, cisplatin and BGB IC40 combos (AID 1671462); settings: RCMB18 medulloblastoma cells, stronger effect = higher value;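 also: cells exposed to compound for four days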
# [15] = CRL1545 cell growth, single agent and combined, cisplatin and BGB IC20 combos (AID 1671464); settings: CRL1545 osteosarcoma cells, stronger effect = higher value;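 also: cells exposed to compound for 96 hours before readout; 0% = vehicle DMSO and 100% = high DMSO killing control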
# [16] = measured here: combination with BGB IC40, at 0.05 µM
# [17] = measured here: with BGB IC20 combination, at 0.5 µM
# [18] = measured here: with cisplatin IC20 combination, at 0.5 µM
# [19] = measured here: combination with cisplatin, at 0.5 µM
smiles,measurement,setting,value
CC(C)(C)OC(=O)Nc1ccc(-c2cc(C(=O)NCCCCCCC(=O)NO)no2)cc1,AC50,[1],13200 nM (active)
same,AC50,[2],2640 nM (active)
same,AC50,[3],2950 nM (active)
same,AC50,[4],3720 nM (active)
same,fold change,"[5]; stronger effect = lower value, cell number ratio, induced over uninduced",1.08 (inactive)
same,fold change,[5]; measured here: relative caspase fold change +Dox/-Dox,1.18
same,cell count,"[5]; measured here: total cells with miR-34 induction, stronger effect = lower value",3170
same,cell count,[5]; measured here: total cells without miR-34 induction,2940
same,SSMD,[6],-0.325
same,cell count,[6],7020
same,plate-normalised HSF1 focus index,[6],0.983 (inactive)
same,inhibition,"[7]; at 0.5 µM, stronger effect = higher value",-18.3% (inactive) and -10.4% (inactive)
same,inhibition,"[7]; measured here: combination with BGB IC20, at 0.005 µM",-24.2% and -11.2%
same,inhibition,"[7]; measured here: combination with BGB IC40, at 0.005 µM",-24.3% and -8.96%
same,inhibition,[7]; [16],-25.1% and 5.48%
same,inhibition,"[7]; measured here: combination with cisplatin, at 0.5 µM, stronger effect = higher value",-19.2% and 23.7%
same,inhibition,"[7]; measured here: combination with cisplatin, at 5 µM, stronger effect = higher value",70% and 74.7%
same,inhibition,"[8]; BGB combo, at 5 µM",75.4% and 95.4%
same,inhibition,[8]; at 0.5 µM,-11.6% (inactive) and 3.28% (inactive)
same,inhibition,"[8]; cisplatin combo, at 5 µM",84.3% and 99.1%
same,inhibition,[8]; [17],-23% and -2.22%
same,inhibition,[8]; [18],1.12% and 13.2%
same,inhibition,"[8]; single agent, at 5 µM",86.2% and 98%
same,inhibition,"[9]; BGB IC20 combo, at 0.005 µM",-9.7% and -9.21%
same,inhibition,"[9]; BGB IC40 combo, at 0.005 µM",-27.3% and -46%
same,inhibition,"[9]; BGB IC40 combo, at 0.05 µM",38.6% and 39.7%
same,inhibition,[9]; at 0.5 µM,-16.4% (inactive) and -21.9% (inactive)
same,inhibition,"[9]; cisplatin combo, at 0.05 µM",35.7% and 37.3%
same,inhibition,"[9]; cisplatin combo, at 0.5 µM",-28% and -20.5%
same,inhibition,"[9]; cisplatin combo, at 5 µM",-41.9% and -70.6%
same,inhibition,"[9]; measured here: 5 uM single agent, at 5 µM",-17.6% and -12.3%
same,inhibition,[10]; at 0.5 µM,-23.9% (inactive) and 0.63% (inactive)
same,inhibition,[10]; [16],-39.1% and -9.87%
same,inhibition,[10]; [19],-43.1% and 4.1%
same,inhibition,"[10]; measured here: combination with cisplatin, at 5 µM",61.5% and 70.7%
same,inhibition,[11]; at 0.5 µM,-17.8% (inactive) and -4.69% (inactive)
same,inhibition,"[11]; measured here: with BGB IC20, at 0.5 µM",-25.7% and -17.1%
same,inhibition,"[11]; measured here: with BGB IC20, at 5 µM",49.9% and 86.7%
same,inhibition,"[11]; measured here: with cisplatin IC20, at 0.5 µM",-5.92% and 8.08%
same,inhibition,"[11]; measured here: with cisplatin IC20, at 5 µM",62.7% and 92.5%
same,inhibition,"[11]; single agent, at 5 µM",77.5% and 87.2%
same,inhibition,[12]; at 0.5 µM,-5.18% (inactive) and -14.7% (inactive)
same,inhibition,"[12]; measured here: BGB combination, at 0.5 µM",-6.05% and -29.4%
same,inhibition,"[12]; measured here: BGB combination, at 5 µM",54.7% and 62.5%
same,inhibition,"[12]; measured here: cisplatin combination, at 0.5 µM",-18.7% and -11.1%
same,inhibition,"[12]; measured here: cisplatin combination, at 5 µM",56.9% and 63%
same,inhibition,[13]; at 0.5 µM,9.8% (inactive) and 2.37% (inactive)
same,inhibition,"[13]; cisplatin combination, at 0.5 µM",8.11% and 13.2%
same,inhibition,"[13]; cisplatin combination, at 5 µM",29.8% and 83.8%
same,inhibition,"[13]; measured here: BGB IC40 combination 0.05 uM, at 0.05 µM",-31% and -31.3%
same,inhibition,"[13]; single agent, at 5 µM",33.2% and 32%
same,inhibition,[14]; at 0.5 µM,-13.3% (inactive) and 2% (inactive)
same,inhibition,"[14]; cisplatin combo, at 5 µM",55.6% and 86.3%
same,inhibition,"[14]; measured here: BGB IC40 combination, at 0.05 µM",43.9% and -7.68%
same,inhibition,[14]; [19],-24.8% and 36.6%
same,inhibition,"[14]; single agent, at 5 µM",42.9% and 30.3%
same,inhibition,[15]; at 0.5 µM,51.1% (inactive) and 53.4% (inactive)
same,inhibition,[15]; [17],34.6% and 54.1%
same,inhibition,[15]; [18],58.7% and 53.1%
same,inhibition,"[15]; single agent, at 0.05 µM",-13.9% and 7.41%
same,inhibition,"[15]; single agent, at 5 µM",94% and 95%
CCC(=O)OCC(=O)[C@@]1(OC(=O)CC)[C@@H](C)C[C@H]2[C@@H]3CCC4=CC(=O)C=C[C@]4(C)[C@@]3(F)[C@@H](O)C[C@@]21C,AC50,[1],9.35 nM (active)
same,AC50,[2],2350 nM (active)
